Reference: PubChem BioAssay (Tox21)
Results filed as inconclusive are left out. Active and inactive are the calls of the source. Unless noted, calls follow the shape of the dose curve; as a rule, active = well fitted curve in the direction sought with a large enough effect in the repeat runs; inconclusive = weak or mixed curves; inactive = no such curve, though single readings can be large; an effect the other way counts as inactive or inconclusive. Positions of bridges follow the written chain, without caps; N, C: chain ends. Non-standard residues stand in square brackets, D forms with d. Residues, ends and D or L forms follow the SMILES beside them. hArg = N=C(N)NCCCC[C@H](N)C(=O)O; Mpa = O=C(O)CCS

Experiments:
[1] = qHTS assay to identify aromatase inhibitors - cell viability counter screen (AID 743084);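 also: cells stimulated with testosterone during compound exposure; nearly all actives have a fitted effect of over 55% in size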
[2] = biological target: Aryl hydrocarbon receptor (Homo sapiens) (UniProt P35869); assay: qHTS assay to identify small molecule that activate the aryl hydrocarbon receptor (AhR) signaling pathway (AID 743085); also: nearly all actives have a fitted effect of over 15% in size; also: potency is read from the fitted curve at half-maximal effect;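 as to activation: HG2L7.5c1 human HepG2 liver cells with stably integrated DRE-driven firefly reporter; series mostly up to about 70 µM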
Outline: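 Steps: seed HepG2-AhR-luc cells; allow 5 h at 37C; pin-transfer test compound or vehicle; incubate 24 h at 37C; add viability dye (30 min, 37C) and read fluorescence; add luciferase substrate (30 min, RT) and read luminescence.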

[3] = qHTS assay to identify small molecule that activate the aryl hydrocarbon receptor (AhR) signaling pathway - cell viability counter screen (AID 743086);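 also: HepG2 liver cells carrying the AhR DRE luciferase reporter; series mostly up to about 70 µM; nearly all actives have a fitted effect of over 45% in size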
Outline: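 Cytotoxicity counter screen: CellTiter-Fluor signal (30 min, 37 C) in 4000 HepG2 cells/well carrying the DRE-luciferase reporter, following 24 h compound exposure at 37 C.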

[4] = biological target: Peroxisome proliferator-activated receptor gamma (Homo sapiens) (UniProt P37231); assay: qHTS assay to identify small molecule agonists of the peroxisome proliferator-activated receptor gamma (PPARg) signaling pathway (AID 743094; active = well fitted activation curve with a large enough effect in the signal ratio in the repeat runs, not every such curve was filed as active; the % refers to the signal ratio)
Outline: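 HEK293H PPARg-bla cells, 5 h settle at 37C/5% CO2; compound (DMSO) 17 h, 37C; B/G FRET substrate 1 h RT; fluorescence intensity read-out. qHTS format.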

[5] = biological target: Peroxisome proliferator-activated receptor gamma (Homo sapiens) (UniProt P37231); assay: qHTS assay to identify small molecule antagonists of the peroxisome proliferator-activated receptor gamma (PPARg) signaling pathway (AID 743191; calls by dose curve; also: series mostly up to about 63 µM; nearly all actives have a fitted effect of over 30% in size)
Outline: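 Beta-lactamase reporter under UAS control in HEK293H PPARg-bla cells; compound treatment 17 h at 37C. Read-out: fluorescence intensity after 1 h room-temperature incubation with LiveBLAzer B/G FRET substrate.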

[6] = qHTS assay to identify small molecule antagonists of the peroxisome proliferator-activated receptor gamma (PPARg) signaling pathway - cell viability counter screen (AID 743194); also: nearly all actives have a fitted effect of over 55% in size
Outline: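 Viability was measured as CellTiter-Glo luminescence in GeneBLAzer PPARg UAS-bla HEK293H cells. These cells had been exposed 17 h at 37 C to compounds together with rosiglitazone at 50 nM final, with the beta-lactamase readout taken in the same wells.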

[7] = qHTS assay for small molecule agonists of the antioxidant response element (ARE) signaling pathway (AID 743202; active = well fitted activation curve with a large enough effect in the signal ratio in the repeat runs, not every such curve was filed as active; the % refers to the signal ratio; also: potency is read from the fitted curve at half-maximal effect)
Outline: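 Beta-lactamase reporter activity, read as fluorescence intensity, reflects ARE/Nrf2 pathway induction in HepG2 cells after 16 h compound exposure at 37 C; substrate loading was 2 h at room temperature.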

[8] = qHTS assay for small molecule agonists of the antioxidant response element (ARE) signaling pathway - cell viability counter screen (AID 743203; calls by dose curve; also: nearly all actives have a fitted effect of over 55% in size)
Outline: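 Luminescence read-out (CellTiter-Glo, 30 min at room temperature) measured cell viability in the same wells as the ARE beta-lactamase reporter. HepG2 ARE-bla cells were treated with compounds for 16 hrs at 37C/5% CO2.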

[9] = qHTS assay for small molecule activators of the heat shock response signaling pathway - cell viability counter screen (AID 743209); also: nearly all actives have a fitted effect of over 50% in size
Outline: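 HSE-bla HeLa; 1500 cells/well; overnight 37 C, 5% CO2; compound 5 h 37 C; LiveBLAzer B/G substrate 2.5 h RT; CellTiter-Glo 30 min RT; luminescence.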

[10] = qHTS assay for small molecule activators of the heat shock response signaling pathway (AID 743210; active = well fitted activation curve with a large enough effect in the signal ratio in the repeat runs, with a control signal flat, not every such curve was filed as active; the % refers to the signal ratio;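 also: HeLa cells with beta-lactamase reporter driven by heat shock elements; series mostly up to about 63 µM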)
Outline: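 Fluorescence from a cleaved B/G FRET substrate (2.5 h, room temp) reports HSE-driven beta-lactamase in HeLa cells treated 5 h at 37 C with DMSO-dissolved compounds.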

[11] = qHTS assay to identify small molecule agonists of the peroxisome proliferator-activated receptor delta (PPARd) signaling pathway - cell viability counter screen (AID 743211); also: nearly all actives have a fitted effect of over 55% in size
Outline: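 Viability of GeneBLAzer PPARd UAS-bla HEK293H cells was assessed after 17 h compound incubation at 37C, using CellTiter-Glo reagent added after the reporter read and luminescence recorded 30 min later.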

[12] = biological target: Peroxisome proliferator-activated receptor delta (Homo sapiens) (UniProt Q03181); assay: qHTS assay to identify small molecule agonists of the peroxisome proliferator-activated receptor delta (PPARd) signaling pathway (AID 743212; calls by dose curve)
Outline: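 Steps: seed PPARd-bla HEK293H cells; incubate 5 h, 37 C, 5% CO2; add compounds in DMSO; incubate, 37 C; add LiveBLAzer B/G FRET substrate; hold 2 h at room temperature; measure fluorescence.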

[13] = biological target: Peroxisome proliferator-activated receptor delta (Homo sapiens) (UniProt Q03181); assay: qHTS assay to identify small molecule antagonists of the peroxisome proliferator-activated receptor delta (PPARd) signaling pathway (AID 743215; active = well fitted inhibition curve with a large enough effect in the signal ratio in the repeat runs, not every such curve was filed as active; the % refers to the signal ratio;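 also: cells stimulated with agonist L165041 at 300 nM final during compound exposure; series mostly up to about 62 µM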)
Outline: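 HEK293H GeneBLAzer PPARd UAS-bla reporter cells; cpd + L165041 300 nM final, 17 h 37 C; LiveBLAzer B/G FRET substrate 2 h RT; fluorescence intensity read-out. Antagonist mode.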

[14] = qHTS assay to identify small molecule antagonists of the farnesoid-X-receptor (FXR) signaling pathway - cell viability counter screen (AID 743221; active = well fitted cell-killing curve with a large enough effect in the repeat runs, not every such curve was filed as active; also: nearly all actives have a fitted effect of over 50% in size)
Outline: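 Quantitative HTS of the Tox21 10K library run in parallel with the beta-lactamase reporter read. HEK 293T cells carrying a UAS-driven bla reporter got compound and 50 uM CDCA (final) for 16 h; ATP-based luminescence followed.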

[15] = biological target: Vitamin D3 receptor (Homo sapiens) (UniProt P11473); assay: qHTS assay to identify small molecule agonists of the vitamin D receptor (VDR) signaling pathway (AID 743222; calls by dose curve)
Outline: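 Beta-lactamase reporter readout (LiveBLAzer B/G FRET, 2 h RT) in VDR-bla cells after 16 h compound treatment at 37C, 5% CO2; cells pre-incubated 4 h before pin transfer of DMSO solutions.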

[16] = biological target: Vitamin D3 receptor (Homo sapiens) (UniProt P11473); assay: qHTS assay to identify small molecule antagonists of the vitamin D receptor (VDR) signaling pathway (AID 743223; active = well fitted inhibition curve with a large enough effect in the signal ratio in the repeat runs, not every such curve was filed as active; the % refers to the signal ratio)
Outline: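 Fluorescence from LiveBLAzer B/G FRET substrate, read after 2 h at room temperature, reflects beta-lactamase reporter activity in VDR-bla cells treated 16 h at 37C with compounds and agonist 1alpha,25-dihydroxyvitamin D3 (3 nM final).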

[17] = qHTS assay to identify small molecule antagonists of the peroxisome proliferator-activated receptor delta (PPARd) signaling pathway - cell viability counter screen (AID 743213); also: nearly all actives have a fitted effect of over 50% in size
Outline: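 Viability counter-screen, qHTS format: PPARd-bla HEK293H, L165041 300 nM final, 17 h compound exposure at 37 C, CellTiter-Glo luminescence after 30 min RT.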

[18] = biological target: Bile acid receptor (Homo sapiens) (UniProt Q96RI1); assay: qHTS assay to identify small molecule antagonists of the farnesoid-X-receptor (FXR) signaling pathway (AID 743217; active = well fitted inhibition curve with a large enough effect in the signal ratio in the repeat runs, not every such curve was filed as active; the % refers to the signal ratio)
Outline: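 Read-out: beta-lactamase FRET fluorescence (LiveBLAzer B/G substrate, 2 h, room temperature) in GeneBLAzer FXR-UAS-bla HEK 293T cells. Compounds were co-dosed with 50 uM chenodeoxycholic acid (final) and incubated 16 h at 37 °C.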

[19] = qHTS assay to identify small molecule agonists of the farnesoid-X-receptor (FXR) signaling pathway - cell viability counter screen (AID 743218); also: nearly all actives have a fitted effect of over 45% in size
Outline: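 Luminescence from CellTiter-Glo, read after 30 min at RT, reports viability of GeneBLAzer FXR-UAS-bla HEK 293T cells treated 16 h with compounds in the wells used for the beta-lactamase reporter.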

[20] = biological target: Bile acid receptor (Homo sapiens) (UniProt Q96RI1); assay: qHTS assay to identify small molecule agonists of the farnesoid-X-receptor (FXR) signaling pathway (AID 743220; active = well fitted activation curve with a large enough effect in the signal ratio in the repeat runs, not every such curve was filed as active; the % refers to the signal ratio)
Outline: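 FXR-UAS-bla HEK 293T cells carrying a UAS-driven beta-lactamase reporter were plated for 5 h at 37C/5% CO2, then exposed to DMSO-dissolved Tox21 10K compounds for 16 h at 37C. A LiveBLAzer B/G FRET substrate was loaded for 2 h at room temperature before fluorescence reading.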

Measured: Potency

Chain of Peroxisome proliferator-activated receptor gamma (Homo sapiens) (P37231 whole entry, looked up): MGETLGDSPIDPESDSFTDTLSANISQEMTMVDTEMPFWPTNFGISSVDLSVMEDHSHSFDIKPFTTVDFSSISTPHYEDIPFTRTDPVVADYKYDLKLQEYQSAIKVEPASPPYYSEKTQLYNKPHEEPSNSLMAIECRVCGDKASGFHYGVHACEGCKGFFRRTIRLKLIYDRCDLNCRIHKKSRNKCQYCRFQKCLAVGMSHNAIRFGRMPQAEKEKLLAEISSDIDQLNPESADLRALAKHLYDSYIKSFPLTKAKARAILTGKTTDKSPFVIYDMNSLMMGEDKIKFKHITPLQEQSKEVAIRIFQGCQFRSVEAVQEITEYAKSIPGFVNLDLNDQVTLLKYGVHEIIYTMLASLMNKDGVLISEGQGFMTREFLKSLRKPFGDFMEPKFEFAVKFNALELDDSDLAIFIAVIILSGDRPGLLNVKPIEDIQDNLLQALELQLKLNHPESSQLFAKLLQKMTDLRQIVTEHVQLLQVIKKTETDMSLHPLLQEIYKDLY
Chain of Bile acid receptor (Homo sapiens) (Q96RI1 whole entry, looked up): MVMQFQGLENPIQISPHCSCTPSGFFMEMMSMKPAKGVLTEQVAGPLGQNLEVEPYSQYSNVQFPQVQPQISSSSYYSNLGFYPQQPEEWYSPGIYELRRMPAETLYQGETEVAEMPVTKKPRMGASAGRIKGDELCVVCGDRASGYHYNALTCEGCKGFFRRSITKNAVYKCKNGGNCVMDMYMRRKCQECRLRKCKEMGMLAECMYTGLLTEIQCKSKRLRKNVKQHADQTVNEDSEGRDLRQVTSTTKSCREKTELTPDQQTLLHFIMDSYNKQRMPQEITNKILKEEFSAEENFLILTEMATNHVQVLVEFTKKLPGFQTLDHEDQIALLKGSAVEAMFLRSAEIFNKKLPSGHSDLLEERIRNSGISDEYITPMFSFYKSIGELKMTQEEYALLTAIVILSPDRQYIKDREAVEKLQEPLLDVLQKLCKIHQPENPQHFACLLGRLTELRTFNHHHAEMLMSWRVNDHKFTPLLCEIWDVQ
Chain of Vitamin D3 receptor (Homo sapiens) (P11473 whole entry, looked up): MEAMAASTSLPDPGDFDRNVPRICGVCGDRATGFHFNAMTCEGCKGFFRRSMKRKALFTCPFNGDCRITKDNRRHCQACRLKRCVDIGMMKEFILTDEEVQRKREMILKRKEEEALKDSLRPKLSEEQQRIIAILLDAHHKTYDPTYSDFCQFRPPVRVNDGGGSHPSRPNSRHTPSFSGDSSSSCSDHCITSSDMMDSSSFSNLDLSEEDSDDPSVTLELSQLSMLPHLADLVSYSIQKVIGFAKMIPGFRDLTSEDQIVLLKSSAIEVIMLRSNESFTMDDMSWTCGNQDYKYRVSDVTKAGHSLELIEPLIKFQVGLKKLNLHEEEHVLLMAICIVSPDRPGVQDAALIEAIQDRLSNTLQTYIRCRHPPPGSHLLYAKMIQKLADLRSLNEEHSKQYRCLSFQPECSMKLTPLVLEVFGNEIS
Chain of Peroxisome proliferator-activated receptor delta (Homo sapiens) (Q03181 whole entry, looked up): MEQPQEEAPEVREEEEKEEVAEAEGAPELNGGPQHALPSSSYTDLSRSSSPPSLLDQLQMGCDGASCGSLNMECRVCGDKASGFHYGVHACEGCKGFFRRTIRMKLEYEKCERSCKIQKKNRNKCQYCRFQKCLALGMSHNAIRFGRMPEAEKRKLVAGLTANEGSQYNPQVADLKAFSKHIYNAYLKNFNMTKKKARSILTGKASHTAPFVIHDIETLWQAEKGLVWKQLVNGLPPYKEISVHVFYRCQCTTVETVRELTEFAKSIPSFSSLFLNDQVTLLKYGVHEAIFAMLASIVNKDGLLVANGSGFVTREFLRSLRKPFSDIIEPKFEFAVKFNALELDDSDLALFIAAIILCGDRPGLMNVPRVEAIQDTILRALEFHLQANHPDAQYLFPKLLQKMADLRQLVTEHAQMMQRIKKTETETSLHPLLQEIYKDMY
Chain of Aryl hydrocarbon receptor (Homo sapiens) (P35869 whole entry, looked up): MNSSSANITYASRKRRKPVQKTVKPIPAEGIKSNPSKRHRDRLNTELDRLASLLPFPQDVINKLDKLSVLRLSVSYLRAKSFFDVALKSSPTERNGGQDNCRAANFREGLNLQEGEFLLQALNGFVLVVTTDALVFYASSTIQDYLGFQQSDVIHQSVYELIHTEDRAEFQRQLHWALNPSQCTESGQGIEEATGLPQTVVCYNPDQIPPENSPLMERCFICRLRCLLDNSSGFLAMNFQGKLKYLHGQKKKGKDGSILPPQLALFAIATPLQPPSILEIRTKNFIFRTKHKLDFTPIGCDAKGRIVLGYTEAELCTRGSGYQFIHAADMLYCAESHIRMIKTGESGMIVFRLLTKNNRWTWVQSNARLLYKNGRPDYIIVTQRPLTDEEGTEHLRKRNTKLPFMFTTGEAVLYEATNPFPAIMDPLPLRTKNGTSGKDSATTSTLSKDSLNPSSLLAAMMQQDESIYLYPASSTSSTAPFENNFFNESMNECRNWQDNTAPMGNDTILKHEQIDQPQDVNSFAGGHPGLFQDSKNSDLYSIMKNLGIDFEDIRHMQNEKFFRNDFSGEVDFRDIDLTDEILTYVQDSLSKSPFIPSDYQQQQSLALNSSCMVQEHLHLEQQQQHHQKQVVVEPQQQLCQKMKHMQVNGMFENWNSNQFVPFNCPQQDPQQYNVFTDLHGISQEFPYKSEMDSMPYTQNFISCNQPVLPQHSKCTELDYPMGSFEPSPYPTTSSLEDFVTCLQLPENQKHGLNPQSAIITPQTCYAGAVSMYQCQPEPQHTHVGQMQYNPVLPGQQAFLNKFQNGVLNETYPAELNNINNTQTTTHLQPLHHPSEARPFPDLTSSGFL

CC(=O)O[Si](C)(OC(C)=O)OC(C)=O
inactive: [1] | [2] | [3] | [4] | [5] | [6] | [7] | [8] | [9] | [10] | [11] | [12] | [13] | [14] | [15] | [16]

NCCOCCN
inactive: [1] | [2] | [3] | [4] | [5] | [6] | [7] | [8] | [9] | [10] | [11] | [12] | [17] | [13] | [14] | [15] | [16]

Cc1ccc(N)cc1S(=O)(=O)O
inactive: [1] | [2] | [3] | [4] | [5] | [6] | [7] | [8] | [9] | [10] | [11] | [12] | [17] | [13] | [18] | [19] | [20] | [14] | [15]

CC/C(C)=N\O[Si](C)(O/N=C(\C)CC)O/N=C(\C)CC
active: [2] 24.7 µM
inactive: [1] | [3] | [4] | [5] | [6] | [7] | [8] | [9] | [10] | [11] | [17] | [18] | [19] | [20] | [14] | [15]

O=C(O)CSCC(=O)NC1CCSC1=O (stereo not given)
inactive: [1] | [2] | [3] | [4] | [5] | [6] | [7] | [8] | [10] | [11] | [12] | [17] | [13] | [18] | [19] | [14] | [15]

COP(=O)(O)OP(=O)(O)OC
inactive: [1] | [2] | [3] | [4] | [5] | [6] | [7] | [8] | [10] | [11] | [17] | [19] | [14] | [15] | [16]

CC(=O)CCc1ccc(OC(C)=O)cc1
inactive: [1] | [2] | [3] | [4] | [5] | [6] | [7] | [9] | [10] | [11] | [12] | [17] | [13] | [18] | [19] | [20] | [14] | [15] | [16]

NC(=O)[C@@H]1CSSCCC(=O)N[C@@H](CCCCN=C(N)N)C(=O)NCC(=O)N[C@@H](CC(=O)O)C(=O)N[C@@H](Cc2c[nH]c3ccccc23)C(=O)N2CCC[C@H]2C(=O)N1 ([Mpa][hArg]GDWPC-NH2; disulfide 1-7)
inactive: [1] | [2] | [3] | [4] | [5] | [6] | [7] | [8] | [10] | [11] | [12] | [17] | [18] | [19] | [20] | [14] | [15] | [16]

O=C(NCN1CCOCC1)c1cnccn1
inactive: [1] | [2] | [3] | [4] | [5] | [6] | [7] | [8] | [9] | [11] | [12] | [17] | [13] | [19] | [14] | [15]

CCCCCCCCCCCCCBr
inactive: [1] | [2] | [3] | [4] | [5] | [6] | [7] | [8] | [10] | [11] | [17] | [13] | [18] | [19] | [20] | [14]

CC1(C)Oc2ccc(C#N)cc2[C@@H](N2CCCC2=O)[C@@H]1O
inactive: [1] | [2] | [3] | [4] | [5] | [6] | [7] | [8] | [9] | [11] | [17] | [18] | [19] | [20] | [14]

CCCSSCCC
inactive: [1] | [2] | [3] | [4] | [5] | [6] | [7] | [8] | [10] | [11] | [12] | [17] | [13] | [14] | [15] | [16]

CC(=O)O[C@@H]1CC2CCC1(C)C2(C)C (stereo not given in full)
inactive: [1] | [2] | [3] | [4] | [5] | [6] | [7] | [8] | [9] | [11] | [17] | [18] | [19] | [20] | [14] | [15] | [16]

COC(C)(OC)OC
inactive: [1] | [2] | [3] | [4] | [5] | [6] | [7] | [8] | [10] | [11] | [12] | [17] | [19] | [14] | [15]

OC[C@@H](O)C(O)[C@@H](O)CO (stereo not given in full)
inactive: [1] | [2] | [3] | [4] | [5] | [6] | [8] | [9] | [10] | [11] | [12] | [17] | [13] | [19] | [15]

CC/C=C\CCOC(=O)c1ccccc1O
inactive: [1] | [2] | [3] | [4] | [5] | [6] | [7] | [11] | [17] | [13] | [19] | [14] | [15]

COC(=O)/C=C\C(=O)O
inactive: [1] | [2] | [3] | [4] | [5] | [6] | [8] | [9] | [11] | [12] | [17] | [13] | [14]
active: [7] 27.3 µM
